Screening data deposited in PubChem BioAssay by National Center for Advancing Translational Sciences (NCATS).
Compounds with a hit are over-represented: about 14% of the library has one in this group of screens.
Marburg entry inh – blocks Marburg virus binding to or entry into cells; Marburg virus pseudotyped entry inhibition, cell reporter; Potency, µM (highest dose often 37.8 µM), most hits filed as inhibitors; 300,000 compounds, 1.8% hits; AID 540276; calls by dose curve; tested in HEK293 cells
Pf growth 48h – P. falciparum growth inhibition at 48 hours (one generation). P. falciparum luciferase growth in erythrocytes, 48 h. Potency, µM (series often up to 28.7 µM), actives largely listed as inhibitors. 310,000 compounds, 5.9% hits. AID 504832
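A one-generation exposure of luciferase-tagged malaria parasites in RPMI 1640/Albumax erythrocyte culture, 37 C and 5% CO2. Inhibition is inferred from decreased luminescence after adding detection reagent.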
HCV inhibitor – inhibitors of hepatitis C virus infection; Potency, µM (doses to about 41.8 µM), hits mostly inhibitors; Huh7.5.1 HCVcc-Cre infection, luciferase reporter, 44 h; AID 651820; 340,000 compounds, 3.4% hits
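A cell-based infection assay in which seeded cells (1,000 per well) receive test compound after 4 h, are inoculated with HCVcc-Cre at approximately 0.5 moi, and are incubated 44 h before luminescence detection.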
HCMV antiviral – inhibitors of human cytomegalovirus; activity change, negative = inhibition, % at 57.5 µM; HFF cells, HCMV-luciferase reporter, 72 h; active compounds read low; 410,000 compounds, 4.5% hits; AID 1259415; in the data active = activity change below about -60%; inconclusive = no clear call, values can overlap the other calls; inactive = above about -39%
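Luciferase read-out from HCMV-luciferase-infected HFFs (MOI 1 PFU/cell) 72 h post infection at 37C; compounds added after 16 h cell attachment; activity normalized between buffer-only basal and Salinomycin (10uM) inhibitor controls.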
Pf growth 96h – P. falciparum growth inhibition at 96 hours; P. falciparum luciferase reporter growth, 96 h; Potency, µM (titrated, usually from 28.7 µM), hits mostly inhibitors; 320,000 compounds, 6.9% hits; AID 504834
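Plates of compound plus infected erythrocytes (2% hematocrit, 0.05% parasitemia final) incubate 96 hours, 37 C, 5% CO2. Detection reagent added; reduced luminescence from the parasites' luciferase reporter flags inhibition.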
LASV entry inh – Lassa virus entry inhibition; 300,000 compounds, 1.2% hits; AID 540256; Potency, µM (doses to about 37.9 µM), hits mostly inhibitors; Lassa virus pseudotype entry inhibition, cell reporter; calls by dose curve; tested in HEK293 cells; also: nearly all actives have a fitted effect of over 50% in size
Large screens that a line does not name were inactive; ! = not confirmed by another sample. Unless noted, calls follow the shape of the dose curve; as a rule, active = well fitted inhibition curve with a large enough effect; inconclusive = small, poorly fitted or top-dose-only effect, or another doubt; inactive = no such curve, though single readings can be large or run the other way.

Cn1c(C(=O)N2CCCC(C(=O)N3CCN(c4ccccc4)CC3)C2)cc2sccc21 (centres undefined)	Marburg entry inh inconclusive (no result: Pf growth 48h, HCV inhibitor, Pf growth 96h, LASV entry inh)
CCCCn1c(N)c(N(CCOC)C(=O)C2CCN(S(=O)(=O)c3ccccc3)CC2)c(=O)[nH]c1=O	none
CCn1c(=O)c2cc(C(=O)NCCOC)sc2c2ccccc21	HCV inhibitor 10µM
COc1ccccc1C(=O)Nc1nc2ccc(S(=O)(=O)N3CCCC3)cc2s1	none (no result: Marburg entry inh, Pf growth 48h, HCV inhibitor, Pf growth 96h)
Nn1c(SCc2cccc(Oc3ccccc3)c2)nnc1C(F)(F)F	Marburg entry inh inconclusive, HCMV antiviral -72.7
COC(=O)C1=NNC(C(=O)OC)C1c1ccccc1 (centres undefined)	none (no result: Pf growth 48h, Pf growth 96h)
C=C(C(=O)c1ccccc1)C(C)C(=C)C(=O)c1ccccc1	Marburg entry inh 7.9µM, Pf growth 48h inconclusive, HCV inhibitor 14µM, HCMV antiviral -100, Pf growth 96h 10µM, LASV entry inh 18µM
Cc1cccc(NC(=O)CSc2cn(CC(=O)N3CCC(C)CC3)c3ccccc23)c1C	none (no result: Marburg entry inh, Pf growth 48h, HCV inhibitor, Pf growth 96h)
CN(C)c1nc(OCCNC(=O)Nc2ccccc2)nc(N2CCCCC2)n1	HCV inhibitor 11.2µM
COC(=O)C[C@H]1CC[C@H](NC(=O)Nc2ccccc2OC)[C@@H](CO)O1	none (no result: Marburg entry inh, Pf growth 48h, HCV inhibitor, Pf growth 96h, LASV entry inh)
CC(=O)Nc1cccc(NC(=O)NC2CC(=O)N(c3ccc4c(c3)OCCO4)C2)c1 (centres undefined)	none (no result: Marburg entry inh, Pf growth 48h, HCV inhibitor, Pf growth 96h, LASV entry inh)
COC(=O)[C@]12CCCCC=C1N(Cc1ccc3c(c1)OCO3)C(=O)[C@H](CC(=O)N1CCN(C(=O)c3ccco3)CC1)C2	none (no result: Marburg entry inh, Pf growth 48h, HCV inhibitor, Pf growth 96h, LASV entry inh)
O=C(c1cccc(F)c1)N1CCN(Cc2ccco2)CC1	Pf growth 96h 6.57µM, LASV entry inh inconclusive
O=C(CC(c1ccccc1)c1cc(Br)ccc1O)NCCN1CCOCC1 (centres undefined)	Marburg entry inh inconclusive, Pf growth 48h inconclusive
CC(=O)Nc1ccc(S(=O)(=O)N2c3ccccc3C(C)=CC2(C)C)cc1	Marburg entry inh inconclusive, HCMV antiviral -80, LASV entry inh inconclusive
COc1ccc(CNC(=O)CN(C(=O)CCC(=O)Nc2ccccn2)c2cccc(C)c2C)cc1	Pf growth 48h inconclusive, LASV entry inh inconclusive
CCOC(=O)c1ccc2c(c1)nc(C1CCN(S(=O)(=O)c3cccs3)CC1)n2CC	Marburg entry inh inconclusive, Pf growth 48h 10µM, HCV inhibitor 6.3µM, HCMV antiviral inconclusive, Pf growth 96h 8.3µM, LASV entry inh inconclusive
CCOc1ccc(CN2CCN(C(=O)Cc3ccccc3)CC2)cc1	HCV inhibitor inconclusive, Pf growth 96h 6.57µM (no result: Marburg entry inh, LASV entry inh)
CC(C)(C)NC(=O)C(c1ccc(O)cc1)N(C(=O)Cn1nnc(-c2ccc(F)cc2)n1)c1ccccc1F (centres undefined)	Pf growth 48h 11.7µM, HCV inhibitor 4.47µM, Pf growth 96h inconclusive (no result: Marburg entry inh, LASV entry inh)
CNC(=O)c1cc(Oc2ccc(NC(=O)Nc3ccc(Cl)c(C(F)(F)F)c3)cc2)ccn1	Pf growth 48h inconclusive, HCV inhibitor 11µM, HCMV antiviral -100 (no result: Marburg entry inh, LASV entry inh)
CCOC(=O)N1CCN(c2cc(N3CCOCC3)c(F)cc2[N+](=O)[O-])CC1	LASV entry inh 7.9µM
Nc1c(C(=O)CSc2nnc(Cc3ccccc3)o2)c(=O)[nH]c(=O)n1C1CC1	Pf growth 48h inconclusive, Pf growth 96h inconclusive (no result: Marburg entry inh, LASV entry inh)
Cn1cc(-c2csc(C(O)c3ccc(F)cc3)n2)cn1 (centres undefined)	none (no result: Marburg entry inh, Pf growth 48h, HCV inhibitor, Pf growth 96h, LASV entry inh)
Cn1c(C(=O)N2CCN(c3cccc(C(F)(F)F)c3)CC2)cc2sccc21	Marburg entry inh inconclusive, HCV inhibitor inconclusive, Pf growth 96h 9.3µM, LASV entry inh inconclusive
CCCCC1(C)Nc2ccccc2-c2nc3ccccc3n21 (centres undefined)	Pf growth 48h 2.1µM, Pf growth 96h 1.3µM
CC1=CC(C)(C)N(S(=O)(=O)c2ccc(C)cc2)c2ccc(C)cc21	Marburg entry inh inconclusive, HCMV antiviral -74, Pf growth 96h 10µM (no result: Pf growth 48h)
CCC(=O)Nc1c(C#N)c2nc3ccccc3nc2n1C1CCCCC1	Marburg entry inh inconclusive, Pf growth 48h inconclusive, Pf growth 96h inconclusive
Cc1ccc(N(C(=O)Cn2nnc(-c3ccc(F)cc3)n2)C(C(=O)NC(C)(C)C)c2ccncc2)cc1 (centres undefined)	Marburg entry inh inconclusive, Pf growth 48h 4.65µM, HCV inhibitor inconclusive, HCMV antiviral inconclusive, LASV entry inh inconclusive
Cc1ccc(C)c(N2CCN(C(=O)c3cc4sccc4n3C)CC2)c1	Marburg entry inh 18µM, Pf growth 48h inconclusive, HCV inhibitor inconclusive, LASV entry inh inconclusive
CCOC(=O)c1c(NC(=O)c2ccco2)n(C2CCCCC2)c2nc3ccccc3nc12	Pf growth 48h inconclusive, HCV inhibitor inconclusive, Pf growth 96h 10µM, LASV entry inh inconclusive
COc1cc2c(cc1OC)CN(CC(=O)Nc1ccc(F)cc1)C(C(=O)O)C2 (centres undefined)	none
CCOc1ccc(CN2CCN(C(=O)c3cccc(F)c3)CC2)cc1	Marburg entry inh inconclusive, HCV inhibitor 11.2µM, HCMV antiviral inconclusive, LASV entry inh inconclusive
CCOc1ccccc1N1C(=O)CN(Cc2ccc(OC)c(OC)c2)C1=S	HCV inhibitor 13µM (no result: Marburg entry inh, LASV entry inh)
Nn1c(SC/C=C/c2ccccc2)nnc1-c1ccncc1	HCMV antiviral -68.9 (no result: Pf growth 96h)
COc1ccc(/C=C/CN2CCC(CO)(Cc3ccccc3Cl)CC2)cc1	Marburg entry inh inconclusive, Pf growth 48h inconclusive, HCV inhibitor inconclusive, HCMV antiviral -69.6, Pf growth 96h inconclusive
CC(C)(C)NC(=O)C(c1ccncc1)N(C(=O)Cn1nnc(-c2ccc(F)cc2)n1)c1ccccc1 (centres undefined)	none
CCn1c(=O)c2cc(C(=O)Nc3cc(C)c(Cl)cc3OC)sc2c2ccccc21	HCMV antiviral -106 (no result: Pf growth 48h, HCV inhibitor, Pf growth 96h)
CCn1c(=O)c2cc(C(=O)Nc3ccc(OC)cc3OC)sc2c2ccccc21	Pf growth 48h inconclusive (no result: Marburg entry inh, LASV entry inh)
CCOC(=O)c1ccc2c(c1)nc(SCC(=O)N1CCCCC1)n2CC	Pf growth 96h 12µM
COc1ccc(/C=N/Nc2nnc(Cc3ccc(OC)c(OC)c3)c(=O)[nH]2)cc1OC	HCV inhibitor inconclusive, LASV entry inh inconclusive
